Hits are enriched below; roughly 4.2% of the tested compounds scored in any of these assays.
Mito fusion act: mitochondrial division inhibition or fusion activation | 0.23% of 320,000 active | S. cerevisiae fusion-defective mutant growth rescue, CellTiterGlo 48 h | AID 485298 | Potency, µM (titrated, usually from 46.1 µM), for inactives: at the top dose growth rescue (activation), usual class: activators; further: % of control where 0% means no effect; nearly all actives have a fitted effect of over 45% in size
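Luminescent cell viability in 1536-well qHTS format served as the measure of rescued growth in ts fusion-mutant S. cerevisiae cultured on non-fermentable YPEG for 48 hours at 37C.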
SW480 rereplic: inducers of DNA re-replication in SW480 colon cancer cells. AID 624297. 1.8% of 340,000 active. SW480 DNA re-replication, Hoechst DNA content imaging, 48 h. Potency, µM (doses to about 46.1 µM), without a hit: at the highest dose re-replication activation, usual class: activators; further: % of control where 0% means no effect; nearly all actives have a fitted effect of over 55% in size
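Compounds, transferred as 23 nL by pin tool, were incubated with cells for 48 hr; DNA content per nucleus was then quantified by Hoechst staining and fluorescence plate imaging.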
A-T KAP1 phos: potential ataxia-telangiectasia treatment; F2112 A-T fibroblasts, KAP-1 phosphorylation AlphaLISA; neocarzinostatin DNA damage 30 min before lysis; 0.19% of 320,000 active; Potency, µM (doses to about 57.5 µM), for inactives: at the top dose activation, hits mostly activators; further: % of control where 0% means no effect; nearly all actives have a fitted effect of over 45% in size
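ATM-like activity read as KAP-1 phosphorylation via AlphaLISA donor/acceptor antibody pairs after lysis and 6 hr at 25C. Cells were ATM-null patient fibroblasts (F2112, hTERT), dosed 60 min, then exposed to the DSB inducer NCS for 30 min.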
a7 integrin act: integrin-mediated muscular dystrophy alleviation activation; Potency, µM (series often up to 38.3 µM), for inactives: top-dose activation, actives largely listed as activators; 0.064% of 350,000 active; alpha7betagal myoblasts, beta-gal FDG fluorescence, 48 h; AID 624291;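 further: 100% = response of the positive control SU9516; nearly all actives have a fitted effect of over 60% in size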
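Alpha7betagal+/- myoblasts (passage 13) were plated 16-24 hr, then exposed to compounds (1:260 dilution of DMSO stock) for 48 hours at 37C. After MPER lysis, β-galactosidase reporter activity was read as FDG fluorescence (ex 480/em 540) after 30 minutes.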
MCF10A rereplic: DNA re-replication induction in MCF 10a cells | 2.9% of 350,000 active | MCF 10A DNA re-replication, Hoechst nuclear intensity, 48 h | Potency, µM (series often up to 46.1 µM), for the others: top-dose activity, positive = re-replication, most hits filed as activators; further: % of control where 0% means no effect; nearly all actives have a fitted effect of over 50% in size
Active calls of the source: *; ! = repeats disagree. The call rests on the fitted dose curve; in most records, active means well fitted activation curve with a large enough effect; inconclusive means small, poorly fitted or top-dose-only effect; inactive means no such curve, though single readings can be large or run the other way. Potency means the concentration at half of the fitted maximal effect.

Screening COc1ccc(-c2nn(-c3ccccc3)cc2CNC[C@H]2O[C@@H](n3cnc(C(N)=O)n3)[C@H](O)[C@@H]2O)cc1 returned SW480 rereplic inconclusive, a7 integrin act 19% and MCF10A rereplic inconclusive.
COc1ccc(/C=N/Nc2ccccn2)cc1OC was read as Mito fusion act -4%, SW480 rereplic inconclusive, A-T KAP1 phos 4%, a7 integrin act -13% and MCF10A rereplic 0%.
For CC(CN1CCN(CC(C)C(=O)c2ccccc2)CC1)C(=O)c1ccccc1 (stereo not drawn) the results were SW480 rereplic 2%, a7 integrin act -17% and MCF10A rereplic 7%.
For Cc1ccc(C(C)C)c(OCC(O)CNC2CCCC2)c1 (stereo not drawn) the results were Mito fusion act -16%, SW480 rereplic 10%, A-T KAP1 phos 1%, a7 integrin act -60% and MCF10A rereplic -6%.
COC(=O)c1c(C)oc2ccc(N(C(=O)c3ccncc3)S(=O)(=O)c3ccc(C)cc3)cc12 was read as Mito fusion act inconclusive, SW480 rereplic 6.5µM*, A-T KAP1 phos 2%, a7 integrin act -52% and MCF10A rereplic inconclusive.
Cc1ccc(C)c(CN2CCC(CNC(=O)Nc3ccc(F)c(Cl)c3)CC2)c1 was read as Mito fusion act -31%, SW480 rereplic 18µM*, A-T KAP1 phos -6%, a7 integrin act -76% and MCF10A rereplic 26µM*.
For Cc1nc(NC(=O)c2ccccc2)sc1-c1csc(Nc2ccc(Cl)cc2Cl)n1 the results were Mito fusion act -2% and A-T KAP1 phos 2%.
For Clc1ccc(Oc2ncnc3oc(-c4ccccc4)cc23)cc1 the results were Mito fusion act 0%, SW480 rereplic 0%, A-T KAP1 phos -9%, a7 integrin act 2% and MCF10A rereplic 5.8µM*.
Cc1cc(=O)[nH]c(SCC(=O)Nc2nc3ccccc3s2)n1 was read as Mito fusion act -1%, SW480 rereplic inconclusive, A-T KAP1 phos -6%, a7 integrin act inconclusive and MCF10A rereplic 0.58µM*.
Cc1ccc(Nc2nc(-c3sc(N)nc3C)cs2)cc1 was read as Mito fusion act -11%, SW480 rereplic 19%, A-T KAP1 phos -10%, a7 integrin act -2% and MCF10A rereplic -5%.
Screening Cc1n[nH]c(C)c1Sc1ccccc1N=Cc1cc([N+](=O)[O-])ccc1O returned Mito fusion act 4% and A-T KAP1 phos -5%.
O=C1N=C(N2CCCCC2)S/C1=C/C1=Cc2ccccc2OC1 was read as Mito fusion act -3%, SW480 rereplic 23%, A-T KAP1 phos 1%, a7 integrin act 13% and MCF10A rereplic 18µM*.
For CC(=O)c1ccc2c(c1)CC1(C2)Cc2cc3c(cc2C1)C(=O)CC3 (stereo not drawn) the results were SW480 rereplic 7.3µM*, a7 integrin act -18% and MCF10A rereplic 4.1µM*.
CSc1ccc(C2=C/C(=C3/SC(=S)NC3=O)c3ccccc3O2)cc1 was read as SW480 rereplic -5%, a7 integrin act -12% and MCF10A rereplic 2%.
For Cc1ccc2[nH]c3c(c2c1)SC(C)(C)CC3=O the results were Mito fusion act 8%, SW480 rereplic inconclusive, A-T KAP1 phos 5%, a7 integrin act -14% and MCF10A rereplic 18µM*.
Screening CCOc1ccc(N2C(=O)CC(NC3CCN(C(=O)c4cccs4)CC3)C2=O)cc1 (stereo not drawn) returned Mito fusion act -3%, SW480 rereplic -1%, A-T KAP1 phos -9%, a7 integrin act inconclusive and MCF10A rereplic -2%.
For CCc1c(C)sc(NC(=O)/C=C/C(=O)O)c1C(N)=O the results were Mito fusion act 6%, SW480 rereplic -4%, A-T KAP1 phos -5%, a7 integrin act -15% and MCF10A rereplic -1%.
`COC(=O)CCS(=O)(=O)c1nc(-c2ccccc2)cc(C(F)(F)F)n1` gave Mito fusion act -10%, SW480 rereplic inconclusive, A-T KAP1 phos -6%, a7 integrin act -70% and MCF10A rereplic 3.7µM*.
For COc1cccc(C2=NOC(C(=O)NCc3cccnc3)C2)c1 (stereo not drawn) the results were Mito fusion act 0%, SW480 rereplic 8%, A-T KAP1 phos 8%, a7 integrin act -27% and MCF10A rereplic 15%.
Cc1noc(C)c1COc1ccc(CC(=O)NCCc2ccccn2)cc1 was read as Mito fusion act -2%, SW480 rereplic -9%, A-T KAP1 phos 0%, a7 integrin act 13% and MCF10A rereplic 4%.
For COc1ccccc1Nc1nnc(SCc2nnc(-c3cc(OC)c(OC)c(OC)c3)o2)s1 the results were Mito fusion act -2%, SW480 rereplic inconclusive, A-T KAP1 phos 6%, a7 integrin act 17% and MCF10A rereplic 21µM*.
`O=C(Nc1ccccc1)OCc1cc(-c2ccccc2Cl)on1` gave Mito fusion act -2%, SW480 rereplic -5%, A-T KAP1 phos -4%, a7 integrin act 11% and MCF10A rereplic 26µM*.
Screening COc1ccc(COC(=O)C2=C(C)NC(=O)NC2c2cc(OC)ccc2OC)cc1 (stereo not drawn) returned Mito fusion act 3%, SW480 rereplic -11%, A-T KAP1 phos -1%, a7 integrin act 22% and MCF10A rereplic 0.52µM*.
`O=c1cc(N=Nc2ccc(Cl)cc2)[nH]c(=O)[nH]1` gave Mito fusion act -48%, SW480 rereplic 5.2µM*, A-T KAP1 phos -4%, a7 integrin act -57% and MCF10A rereplic 3.7µM*.
`CC(C)(C)C(=O)Cn1ncc(Cl)c(Cl)c1=O` gave Mito fusion act 2%, SW480 rereplic inconclusive, A-T KAP1 phos -4%, a7 integrin act -59% and MCF10A rereplic 2.1µM*.
`CN1C/C(=C/c2ccccc2[N+](=O)[O-])C(=O)/C(=C\c2ccccc2[N+](=O)[O-])C1` gave SW480 rereplic 1.2µM*, a7 integrin act -51% and MCF10A rereplic 1.8µM*.
Screening CCOC(=O)C1(Cc2cccc(Cl)c2)CCCN(C(=O)c2ccco2)C1 (stereo not drawn) returned Mito fusion act 15%, SW480 rereplic 29%, A-T KAP1 phos 0%, a7 integrin act 0% and MCF10A rereplic inconclusive.
`CC1(C)COC(/C=C/c2ccc([N+](=O)[O-])cc2)=N1` gave Mito fusion act -12%, SW480 rereplic 16µM*, A-T KAP1 phos 13%, a7 integrin act -47% and MCF10A rereplic 16µM*.
Cc1ccc(Sc2c(C#N)c(-c3ccccc3)nn2C)cc1 was read as Mito fusion act -1%, SW480 rereplic inconclusive, A-T KAP1 phos 10%, a7 integrin act 5% and MCF10A rereplic 6.5µM*.
